Rows were chosen to be rich in hits. Some 11% of all compounds tested hit in one or more screens of this group.
Gal4-VP16 FLuc: VP16 counterscreen qHTS for inhibitors of ROR gamma transcriptional activity | Drosophila S2 Gal4-VP16 UAS-luciferase, luminescence, 20 h | Potency, µM (highest dose often 53.6 µM), for the others: at the top dose activity, negative = inhibition, actives largely listed as inhibitors | hit rate 3.5% among 310,000 | AID 2546, 2010;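 further: Gal4-VP16 expression switched on by copper sulfate through the metallothionein promoter; potency means the concentration at half of the fitted maximal effect; on the % scale 0 is the no-effect control and ±100 the full control effect; nearly all actives have a fitted effect of over 50% in size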
SW480 rereplic: A quantitative high throughput screen for small molecules that induce DNA re-replication in SW480 colon adenocarcinoma cells; SW480 DNA re-replication, Hoechst DNA content imaging, 48 h; Potency, µM (titrated, usually from 46.1 µM), inactives show top-dose re-replication activation, usual class: activators; hit rate 1.8% among 340,000; AID 624297, 2012; further: potency means the concentration at half of the fitted maximal effect; % of control where 0% means no effect; nearly all actives have a fitted effect of over 55% in size
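SW480 cells exposed to compounds for 48 hr at 37 C, 5% CO2, then Hoechst-stained 40 min. Nuclear DNA content imaged by fluorescence scanning (405 nm excitation, 500-530 nm emission); re-replication scored as increased high-intensity nuclei.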
IL-1B inflam inh: qHTS for Inhibitors of Inflammasome Signaling: IL-1-beta AlphaLISA Primary Screen; THP-1 LPS/ATP IL-1B secretion, AlphaLISA, 16 h; stronger effect = lower value; activity change, % at 57.5 µM; hit rate 4.7% among 360,000; AID 743279, 2014; in the data active means activity change below about -50%; inconclusive means mostly about -30% to -49%; further: on the % scale 0 is the no-effect control and ±100 the full control effect
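Secreted IL-1B measured by AlphaLISA bead assay after 16 h compound exposure of THP-1 cells; compounds (final up to 57.5 uM) added 1 h before LPS (250 ng/mL) and ATP (1.25 mM) stimulation; lower signal means less secretion.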
MCF10A rereplic: A quantitative high throughput screen for small molecules that induce DNA re-replication in MCF 10a normal breast cells; MCF 10A DNA re-replication, Hoechst nuclear intensity, 48 h; Potency, µM (highest dose often 46.1 µM), for the others: at the top dose activity, positive = re-replication, hits mostly activators; hit rate 2.9% among 350,000; AID 624296, 2012; further: potency means the concentration at half of the fitted maximal effect; % of control where 0% means no effect; nearly all actives have a fitted effect of over 50% in size
RORg inh: qHTS for inhibitors of ROR gamma transcriptional activity. Potency, µM (series often up to 53.6 µM), for the others: at the highest dose activity change, negative = inhibition, actives largely listed as inhibitors. Nuclear receptor ROR-gamma (Mus musculus), P51450. Drosophila S2 Gal4-RORgamma UAS-luciferase reporter, 20 h. hit rate 5.4% among 310,000; further: potency means the concentration at half of the fitted maximal effect; on the % scale 0 is the no-effect control and ±100 the full control effect; nearly all actives have a fitted effect of over 60% in size
Target sequence (P51450 whole entry, looked up, the tested form may be a part): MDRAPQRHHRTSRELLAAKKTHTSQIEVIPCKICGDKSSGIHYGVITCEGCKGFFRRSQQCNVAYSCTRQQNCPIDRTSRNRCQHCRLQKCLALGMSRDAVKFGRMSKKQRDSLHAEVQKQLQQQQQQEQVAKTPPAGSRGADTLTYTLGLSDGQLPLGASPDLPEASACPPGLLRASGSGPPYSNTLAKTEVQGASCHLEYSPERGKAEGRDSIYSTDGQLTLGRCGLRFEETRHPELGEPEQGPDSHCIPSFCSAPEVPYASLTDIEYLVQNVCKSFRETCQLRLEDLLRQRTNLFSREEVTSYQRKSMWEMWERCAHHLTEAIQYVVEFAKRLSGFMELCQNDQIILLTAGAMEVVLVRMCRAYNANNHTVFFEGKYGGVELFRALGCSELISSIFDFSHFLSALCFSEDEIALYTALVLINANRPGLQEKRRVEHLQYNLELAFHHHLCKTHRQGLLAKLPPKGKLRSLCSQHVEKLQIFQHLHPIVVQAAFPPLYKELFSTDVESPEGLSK
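Drosophila Schneider cells stably carrying a metallothionein-driven Gal4 DBD–ROR gamma fusion and a UAS-Photinus luciferase reporter were exposed to compound for 1 hr, then induced with copper sulfate (700 uM final) for 20 hr at ambient temperature before luminescence reading.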
Starred values were filed as active, the others as inactive; ? = inconclusive; / = no result given; [ ] = remark or other dose. Unless noted, the call rests on the fitted dose curve; in most records, active means well fitted curve in the direction sought with a large enough effect; inconclusive means small, poorly fitted or top-dose-only effect, or another doubt; inactive means no such curve, though single readings can be large; an effect the other way counts as inactive or inconclusive.

SMILES	Gal4-VP16 FLuc	SW480 rereplic	IL-1B inflam inh	MCF10A rereplic	RORg inh
COCC(C)N=C1NN=C(c2cccs2)C(CC(=O)O)S1 (stereo not given)	11µM*	4%	36	15%	2µM*
CCOC(=O)N1CCN(C(=O)c2ccc3nc(-c4ccccc4)c(-c4ccccc4)nc3c2)CC1	-5%	0%	-15	15%	-6%
CC(C)N(C(=O)[C@H]1CC(CC(=O)NC(C)(C)C)C(=O)N2CCc3c([nH]c4ccccc34)[C@]12C)C(C)C (stereo not given in full)	/	?	-16	14%	/
CCN1C(=O)[C@H]2[C@H]3CN=C(SCC(=O)c4ccccc4)N3[C@@](CC)(C(=O)OC)[C@H]2C1=O	/	-5%[9.22 µM]	-19	1%	/
Cc1cc(C)cc(-n2ncc3c2CCCC3NC(=O)CN2CCCC2=O)c1 (stereo not given)	-3%	-8%	-9	8%	-6%
Cc1ccc(NC(=O)CC(=O)c2ccc([N+](=O)[O-])cc2)cc1S(=O)(=O)Nc1cccc(Cl)c1	-26%	1%	-2	-7%	?
O=C(CCCCCNC(=O)N1CCn2c1nc1ccccc12)N[C@H](C(=O)O)c1ccccc1	0%	0%	0	-1%	-12%
CCCCN1C(=N)N([C@@H](C)CN2CCC[C@H]2CN2C(N)=NC[C@H]2CC(C)C)C[C@H]1Cc1ccccc1	/	53%	-54*	-14%	/
O=C(N/N=C/c1c[nH]c2ccccc12)c1ccc(Br)cc1	?	14%	?	14%	?
COc1cccc(C(=O)Nc2nnc(C(C)C)s2)c1	?	-13%	-10	14%	8.9µM*
CCN(CC)CCOC(=O)C(Cc1ccco1)Cc1cccc2ccccc12 (stereo not given)	/	1%	-57*	7%	/
S=C(NCC1CCCO1)N1CCN(c2nc(-c3ccc(Cl)cc3)cs2)CC1 (stereo not given)	?	?	-68*	48%	?
COc1ccc(C(=O)NC(=S)N2CCN(c3ccccc3OC)CC2)cc1OC	5µM*	19%	-6	8%	2.8µM*
COc1ccc(-c2cc(C(=O)N/N=C(\C)c3ccco3)c3ccccc3n2)c(OC)c1	-30%	6%	-16	13%	6.3µM*
O=C(NC12CC3CC(CC(C3)C1)C2)N1CCN(C2CCCCC2)CC1	-4%	-1%	5	2.1µM*	-17%
COc1ccc(C(NC(=O)CN2C(=O)NC3(CCc4ccccc43)C2=O)c2ccc(OC)cc2)cc1 (stereo not given)	/	?	-64*	1%	/
O=C(N/N=C/c1c[nH]c2ccccc12)c1ccn[nH]1	-7%	-59%	32	0.58µM*	42%
CCc1nnc(NC(=O)CSc2ncnc3scc(-c4ccc(C)cc4)c23)s1	-1%	4%	8	?	0%
CC(OC(=O)CCc1nc2ccccc2c(=O)[nH]1)C(=O)Nc1ccc2c(c1)OCO2 (stereo not given)	7%	-3%	5	10%	1%
Cc1cc2nc(/C=C/c3nc4cc(C)c(C)cc4[nH]3)[nH]c2cc1C	1%	23µM*	3	?	1%
CCn1c(NC(=S)Nc2ccccc2)nc2ccccc21	2.8µM*	2%	-9	-183%[0.0737 µM]	4.5µM*
COc1cc(NC(=O)CCC(=O)OCCCC(F)(F)C(F)(F)F)nc(OC)n1	5%	1%	38	?	25%
O=C1CCC(/C=C/c2ccccc2)=NN1Cc1ccccc1	0%	-7%	-21	0%	7%
Cc1cc2c(c(=O)n1Cc1cccnc1)C(Cc1ccccc1)C(C#N)=C(N)O2 (stereo not given)	14µM*	-5%	-8	0%	?
C/C(=C\COc1c2ccoc2cc2oc(=O)ccc12)CCC(O)C(C)(C)O (stereo not given)	-4%	/	/	/	-14%
SMILES	Gal4-VP16 FLuc	SW480 rereplic	IL-1B inflam inh	MCF10A rereplic	RORg inh
O=C(CN1CCOCC1)Nc1ccc(OC(F)(F)F)cc1	-1%	-3%	12	-1%	9%
NC(N)=N/N=C/c1ccc(Br)cc1	5%	?	?	18µM*	-7%
O=C(COc1ccc(Br)cc1)NNC(=O)c1ccc(-n2cncn2)c([N+](=O)[O-])c1	/	2%	5	1%	/
CC(=O)Nc1ccc2sn(-c3ccccc3)c(=O)c2c1	/	/	-102*	/	/
CN(CCC#N)c1ccc(/C=C(\C#N)c2ccccn2)cc1	10µM*	14%	-64*	?	10µM*
CCc1nc2c(OCc3cccc(Cl)c3)cccn2c1N(C)C(=O)c1ccc(OC)cc1	/	/	0	/	/
O=C1CNC(=S)N1C1CCCCCC1	-24%	-16%	6	-24%	11µM*
Cc1ccc(N2/C(=N/c3nc(C)cc(C)n3)NC(=O)CC2C(=O)O)cc1 (stereo not given)	-3%	14%	14	18µM*	4%
CCOc1ccc(C2Sc3ccccc3NC3=C2C(=O)OC3)cc1 (stereo not given)	0%	?	0	-5%	21%
CC(NC(=O)CSc1ncccn1)c1ccc(Cl)cc1Cl (stereo not given)	-2%	-11%	22	-3%	14%
CCOc1ccccc1NC(=S)N1CCN(c2ccc(OC)cc2)CC1	18µM*	1%	-8	10%	11µM*
COc1ccc(NC(=O)c2cccc3ccccc23)cc1	?	?	-7	21µM*	1%
CC1CCN(C(=O)c2ccc(-c3ccccc3Cl)o2)CC1	/	-557%	-100*	?	/
Cc1cc(C(=O)OCC(=O)Nc2ccccc2C#N)c(C)o1	/	-6%	9	2%	/
Oc1ccc(Br)cc1C1Nc2ccccc2S1 (stereo not given)	-10%	-1%	-12	4%	-14%
COc1cc(C(=O)NCc2ccc(S(N)(=O)=O)cc2)ccc1OCC(=O)Nc1cccc(C(F)(F)F)c1	/	?	6	?	/
Cc1cc(C(=O)NC2=NCCS2)cs1	?	-1%	2	-1%	11µM*
CCc1ccc(CNc2ccc3c(c2)ncn3CC)cc1	?	1%	-57*	?	-41%
O=c1oc2ccccc2cc1-c1nc2c(s1)CCc1ccccc1-2	-7%	21µM*	37	?	26%
OC(COc1ccc(OCC(O)CN2CCCCCC2)cc1)CN1CCCCCC1 (stereo not given)	-12%	-8%	?	-3%	7%
Cc1nc([N+](=O)[O-])cn1CC(=O)c1ccc(OC(F)(F)F)cc1	-10%	11%	23	-3%	9%
O=C1C(=O)c2ncccc2-c2cccnc21	-12%	?	/	?	-38%
CC(C)C[C@@H](CC(=O)N[C@@H](CCC(=O)O)CC(=O)O)NC(=O)[C@@H]1CNCC[C@H]1NC(=O)C[C@H](CCCN)NC(=O)C[C@H](Cc1ccccc1)NC(=O)[C@@H]1CCCC[C@H]1N	-2%	/	/	/	-17%
CCOC(=O)c1ccccc1NC(=S)N1CCCCC1	-1%	0%	14	3%	?

Source: PubChem BioAssay (National Center for Advancing Translational Sciences (NCATS))
